The values below come from PubChem BioAssay AID2289 (National Center for Advancing Translational Sciences (NCATS), 2010).

Each structure is given as a SMILES string. The campaign covered roughly 340,000 compounds. About 3,300 (0.97%) were called active. About 9% were inconclusive and are not listed. The call rests on the fitted dose curve; in most records, active means well fitted inhibition curve with a large enough effect; inconclusive means small, poorly fitted or top-dose-only effect, or effect the other way; inactive means flat fitted curve, though single readings scatter. This is one part of the list.
Potency means the concentration at half of the fitted maximal effect.

The assay in a line: qHTS Assay for Modulators of miRNAs and/or Inhibitors of miR-21. Further: nearly all actives have a fitted effect of over 55% in size. Particulars: HeLa miR-21-FLuc reporter, luciferase luminescence, 48 h; actives lower the signal. An outline of the steps: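 Compounds were titrated across several concentrations (up to approximately 40 uM) and incubated 48 hours with HeLa miR-21-FLuc reporter cells (miR-21 target sequence downstream of FLuc, endogenous miR-21). Readout was firefly luciferase luminescence after lytic detection reagent.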
Consider `Cc1cc(C)n(-c2cc(C(C)(C)C)nc3c(-c4ccccc4)cnn23)n1`, for which the Potency is 2.61 µM (active).

As to `Cc1ccc(NC(=O)c2ccc(OC(=O)COc3ccc(Cl)cc3C)cc2)cc1`, the Potency was 1.47 µM (active).

As for `C=CCNc1ncnc2c1cnn2-c1ccc(Cl)cc1`, the Potency is 0.329 µM (active).

On to `Cn1ccc(NC(=O)Nc2ccc(Cl)cc2Cl)n1`, for which the Potency was 3.69 µM (active).

Take `O=C(Cc1cccs1)NCc1cc(Cl)cc(Cl)c1`: the Potency was 14.7 µM (active).

Take `Cc1c(N=Nc2ccc(N(C)C)cc2)c(=O)n(-c2ccccc2)n1C`: the Potency was 5.21 µM (active).

Regarding `O=c1c2ccccc2nc(SCc2nc3ccccc3s2)n1CCCO`, the Potency was 11.7 µM (active).

Regarding `O=C(NNC(=S)Nc1ccccc1)c1ccc(O)cc1`, the Potency is 7.36 µM (active).

In the case of `Cc1ccc(Nc2c(-c3ccc(N4CCOCC4)cc3)nc3cnccn23)cc1`, the Potency was 7.36 µM (active).

With `CC1CCc2c(C(=O)NCc3ccccn3)csc2C1` (stereo not drawn), the Potency was 11.7 µM (active).

For the compound `COc1ccc(C(C#N)N2N=C(c3ccccc3)CC2c2ccccc2)cc1OC` (stereo not drawn), the Potency was 10.4 µM (active).

For the compound `COCCc1nn2c(=O)cc(COC(=O)c3ccccc3C)nc2s1`, the Potency is 10.4 µM (active).

As for `COc1ccccc1OCC(=O)Nc1ccc2c(c1)OCO2`, the Potency was 18.5 µM (active).

With `O=C(/C=C/c1ccc(-c2ccc(F)cc2)o1)N1CCCC1`, the Potency is 5.85 µM (active).

Take `Fc1ccccc1Nc1nc2c(s1)CCc1ccccc1-2`: the Potency was 0.464 µM (active).

As for `c1ccc2c(SCc3cn4ccccc4n3)nncc2c1`, the Potency was 14.7 µM (active).

As for `CC(=O)c1sc(NC(=O)c2ccccc2F)nc1-c1ccccc1`, the Potency is 3.29 µM (active).

In the case of `Nc1nccc(/C=C/c2ccc(Cl)cc2)n1`, the Potency is 2.07 µM (active).

In the case of `Clc1ccc(-c2cnc3ccccc3n2)cc1`, the Potency was 4.14 µM (active).

As for `C/C(=N\Nc1ccc(Cl)c(C(=O)O)c1)c1ccc[nH]1`, the Potency is 14.7 µM (active).

Turning to `COc1ccc(CNC(=O)CSCc2ccccc2Cl)cc1`, the Potency was 13.1 µM (active).

`COc1ccc2c(c1)Cc1sc(NC(C)=O)nc1-2`: the Potency is 0.631 µM (active).

For `NNc1ccc(Cl)c(C(=O)O)c1`, the Potency is 6.56 µM (active).

As to `O=C(Nc1nnc(SCc2c(Cl)cccc2Cl)s1)C1CCCO1` (stereo not drawn), the Potency was 18.5 µM (active).

As for `CCc1ccc(NC(=O)c2ccccc2SC)cc1`, the Potency was 7.36 µM (active).

Consider `COc1ccc(OCC(=O)Nc2cc(-c3nc4ccccc4s3)ccc2C)cc1`, for which the Potency is 4.65 µM (active).

`CCOc1ccc(OCCn2nnc3ccccc3c2=O)cc1`: the Potency was 5.21 µM (active).

In the case of `COc1cc(/C=N/O)ccc1OCc1ccccc1Cl`, the Potency is 2.93 µM (active).

With `CCn1c(-c2ccc(F)cc2)cnc1SCC(=O)N1CCc2ccccc21`, the Potency was 11.7 µM (active).

As for `COCCNc1oc(-c2ccc(Cl)cc2)nc1C#N`, the Potency is 9.27 µM (active).

As to `Cc1ccc(-n2c(C)c(C)c3c(NCCCO)ncnc32)cc1`, the Potency is 7.36 µM (active).

As for `Cc1ccn2c(Nc3ccc4c(c3)OCCO4)c(-c3ccc(Cl)s3)nc2c1`, the Potency is 13.1 µM (active).

For `CCCc1ccc(-c2cc(NC(=O)CSc3n[nH]c(N)n3)n(-c3ccccc3)n2)cc1`, the Potency was 18.5 µM (active).

Regarding `O=C1/C(=C\c2cccs2)Sc2ccc3ccccc3c21`, the Potency is 0.521 µM (active).

As for `Cc1ccc2oc(-c3cccc(NC(=S)NC(=O)c4cccs4)c3)nc2c1`, the Potency was 4.14 µM (active).

In the case of `c1ccc(CSc2nnc3ccc(-c4cccs4)nn23)nc1`, the Potency was 7.36 µM (active).

Regarding `CCNc1nc(NCC)nc(N/N=C/c2ccc(O)c(O)c2)n1`, the Potency was 18.5 µM (active).

Consider `NC(=O)c1sc2nc(-c3cccnc3)ccc2c1N`, for which the Potency is 18.5 µM (active).

Consider `CN(C(=O)c1cc(-c2ccc3c(c2)OCO3)on1)c1ccccc1`, for which the Potency was 2.61 µM (active).

As to `O=C(NC(=S)Nc1ccc2ncccc2c1)c1ccccc1`, the Potency is 6.56 µM (active).

With `O/N=C/c1ccc(OCc2ccccc2)c(Cl)c1`, the Potency was 2.07 µM (active).

For `Cc1c(-c2nsc(NC(=O)c3cccs3)n2)nnn1-c1ccc(F)cc1`, the Potency was 0.521 µM (active).

In the case of `CC1CCC(NC(=O)CNC(=O)c2cccs2)CC1` (stereo not drawn), the Potency is 3.29 µM (active).

In the case of `O=C(COc1ccc(F)cc1Br)N1CCc2ccccc21`, the Potency is 1.26 µM (active).

As to `O=C(O)c1cc(N/N=C/c2c(O)ccc3ccccc23)ccc1Cl`, the Potency is 2.07 µM (active).

For the compound `COc1ccc(-c2nc3c(Br)c(N)c(Br)cc3o2)cc1`, the Potency is 2.07 µM (active).

Take `O=C(/C=C\c1ccc(-c2cccc([N+](=O)[O-])c2)o1)N1CCOCC1`: the Potency is 9.27 µM (active).

In the case of `COc1ccc2oc(C(=O)NC(C)(C)C)c(C)c2c1`, the Potency was 3.69 µM (active).

On to `COc1cc(/C=N/O)ccc1OCc1ccc([N+](=O)[O-])cc1`, for which the Potency is 3.29 µM (active).

As to `CCOC(=O)N/N=C/C(Cl)=C/c1ccccc1`, the Potency was 10.4 µM (active).

For the compound `COc1ccccc1NC(CC(=O)c1ccccc1)C(=O)OCC(=O)c1ccc(C)c(C)c1` (stereo not drawn), the Potency is 1.04 µM (active).

`CC(C)CSc1nnc2c3ccccc3n(C)c2n1`: the Potency was 1.31 µM (active).

In the case of `CN(C(=O)c1ccc2c(Cl)c3c(nc2c1)CCC3)c1ccccc1`, the Potency is 14.7 µM (active).

As to `CC(Cc1ccccc1)NC(=O)c1cc2ccccc2o1` (stereo not drawn), the Potency is 6.56 µM (active).

For `Cc1ccc2cc(CCNC(=O)c3cccs3)c(=O)[nH]c2c1C`, the Potency is 2.93 µM (active).

For `COc1ccc(NC(=O)c2ccc(Br)o2)cc1`, the Potency is 4.14 µM (active).

`CSc1ccccc1OCc1cc(C(=O)N(C)Cc2nonc2C)no1`: the Potency is 8.26 µM (active).

As for `Cc1ccc(/C=N/NC(=S)NC2CCCCC2)o1`, the Potency was 5.21 µM (active).

`CCOC(=O)Cc1ccc2sc(-c3ccccc3)nc2c1`: the Potency is 1.17 µM (active).

As to `N/C(Cc1cccs1)=N\OC(=O)COc1ccccc1Cl`, the Potency is 14.7 µM (active).

In the case of `Cc1[nH]c2ccccc2c1/C=C/c1nc2ccccc2c(=O)[nH]1`, the Potency was 1.31 µM (active).

Consider `COC(=O)c1ccc(N=NNc2ccc(C(=O)OC)cc2)cc1`, for which the Potency is 0.208 µM (active).

As to `C=CCn1c(=O)c(C(=O)Nc2ccccc2S(N)(=O)=O)c(O)c2ccccc21`, the Potency is 4.65 µM (active).

Take `Cc1nc(NC(C)C)c2cnn(CCc3ccccc3)c2n1`: the Potency was 14.7 µM (active).

`O=C(N/N=C1\CCCCc2ccccc21)c1ccccn1`: the Potency was 5.85 µM (active).

For `Cc1c(C(=O)OC(C)C)sc(N)c1C(=O)OC(C)C`, the Potency was 6.56 µM (active).

With `CSc1ccccc1OCc1cc(C(=O)NCc2cccc(C)n2)no1`, the Potency is 7.36 µM (active).

In the case of `Cc1cc(CC(C)C)n(-c2nc3ccccc3c(=O)n2OCC(=O)N(C)C)n1`, the Potency was 18.5 µM (active).
